KDM5B inh – KDM5B demethylase inhibition. Q9UGL1. KDM5B demethylase, FDH-coupled NADH fluorescence (FDH is formaldehyde dehydrogenase). Potency, µM (series often up to 57.7 µM), usual class: inhibitors. 2.6% of 220,000 active; note: potency is the fitted concentration of half-maximal effect; 0% is about no effect; nearly all actives have a fitted effect of over 70% in size
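Measured: NADH fluorescence change, 30 min, RT. System: KDM5BΔAP 200 nM final, H3K4me3 peptide, α-KG, Fe(II), ascorbate, NAD⁺ plus FDH, pH 7.5 HEPES. Compounds: titrated, 10 min pre-incubation with enzyme.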
HEK293 viab – reduces viability of HEK-293 SNCA reporter cells; Potency, µM (doses to about 57.1 µM), for the others: top-dose activity change, negative = cytotoxicity, actives largely listed as cytotoxic; 0.12% of 150,000 active; HEK-293-SNCA-luc viability, GF-AFC fluorescence, 24 h;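 note: potency is the fitted concentration of half-maximal effect; 0% = DMSO-treated cells and -100% = medium-only wells without cells; nearly all actives have a fitted effect of over 30% in size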
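Cytotoxicity counterscreen: after 24 h compound treatment of genome-edited SNCA-luciferase HEK-293 cells, live-cell protease substrate GF-AFC read by fluorescence after 30 min; activity scaled between DMSO (0%) and medium-only (-100%), curves Hill-fitted.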
IP6K1 inh – blocks human inositol hexakisphosphate kinase 1 | Q92551 | IP6K1 kinase, ADP-Glo luminescence, 2 h; hits give low values | activity change, % (series mostly up to about 58 µM) | 0.81% of 140,000 active | AID 1645851; in the data active = activity change below about -25%; note: % is set by controls: 0 for no effect and ±100 for the full control effect
Target sequence (Q92551 whole entry, looked up): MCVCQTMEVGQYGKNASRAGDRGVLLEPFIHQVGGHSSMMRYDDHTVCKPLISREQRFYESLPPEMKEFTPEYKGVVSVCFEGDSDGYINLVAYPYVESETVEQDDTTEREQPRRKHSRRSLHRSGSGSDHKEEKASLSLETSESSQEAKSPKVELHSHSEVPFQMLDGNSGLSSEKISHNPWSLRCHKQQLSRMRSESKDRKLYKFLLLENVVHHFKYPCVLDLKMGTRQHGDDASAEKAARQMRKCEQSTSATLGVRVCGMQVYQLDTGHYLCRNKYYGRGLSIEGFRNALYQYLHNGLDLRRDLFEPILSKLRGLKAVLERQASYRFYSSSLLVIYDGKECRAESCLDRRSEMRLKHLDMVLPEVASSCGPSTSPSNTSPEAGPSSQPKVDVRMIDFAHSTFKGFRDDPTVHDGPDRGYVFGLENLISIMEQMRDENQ
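ADP-Glo luminescence measures ADP made by human IP6K1 during a 2 h RT reaction with ATP/IP6 (mix at 1.3 mM/130 uM); top library doses 57.5 and 19.1 uM final.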
SNCA expr inh – inhibitors of alpha-synuclein (SNCA) gene expression; Potency, µM (series often up to 57.2 µM), inactives show at the top dose activity change, negative = inhibition, actives largely listed as inhibitors; HEK-293 SNCA-luciferase knock-in, luminescence, 24 h; 0.17% of 140,000 active;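 note: potency is the fitted concentration of half-maximal effect; plate controls were DMSO cells for no effect and cell-free wells for full effect; nearly all actives have a fitted effect of over 45% in size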
* = called active by the depositor; [ ] = dose if it differs, or a comment. Sampled rows, rich in hits. Any-hit rate of the full collection: about 2.8%. Unless noted, calls come from the whole dose curve; as a rule, active = well fitted curve in the direction sought with a large enough effect; inconclusive = small, poorly fitted or top-dose-only effect, or another doubt; inactive = no such curve, though single readings can be large; an effect the other way counts as inactive or inconclusive.

Cc1c(-c2ccccc2)[nH]c2c(CNC(=O)c3ccc(=O)n(C)n3)cc(Cl)cc12 was read as KDM5B inh inactive, HEK293 viab inconclusive, IP6K1 inh 0 and SNCA expr inh -6%.
CCc1cccc(NC(=O)N2CCc3nc4cc(-c5ccc(OC)cc5)[nH]n4c(=O)c3C2)c1 was read as KDM5B inh inconclusive, HEK293 viab 5%, IP6K1 inh 11 and SNCA expr inh inconclusive.
For CC(C)CCN1CCCCCCNC(=O)[C@@H]2CCC[C@@H]21 the results were KDM5B inh 10µM*, HEK293 viab 1%, IP6K1 inh 8 and SNCA expr inh 23%.
`CC1CCCC[C@H]2C(=O)C=C[C@H](O)[C@@H]2CC(=O)O1` (stereo partly drawn) gave HEK293 viab 9.5µM* and IP6K1 inh -2.
Screening Cc1cccc(NC(=O)CC(C)(C(=O)O)c2ccccc2)c1C (stereo not drawn) returned KDM5B inh inactive.
For COC(=O)[C@@H]1Cc2c([nH]c3ccccc23)[C@H]2C[C@@H](NCCCn3ccnc3)C[C@@H](c3ccccc3F)N21 the results were KDM5B inh 25µM*, HEK293 viab -21%, IP6K1 inh 10 and SNCA expr inh -13%.
For CCCOc1nccnc1NC1CCN(S(=O)(=O)CC)CC1 the results were KDM5B inh 28µM*, HEK293 viab 1%, IP6K1 inh -2 and SNCA expr inh 13%.
`Cn1c2c(c3cc(F)ccc31)CN(C(=O)Nc1ccc(F)c(Cl)c1)CC2` gave KDM5B inh 32µM*, HEK293 viab inconclusive, IP6K1 inh -8 and SNCA expr inh inconclusive.
Screening COc1ccc(-c2nccc3c(=O)cc(N4CCN(C)CC4)oc23)cc1OC returned KDM5B inh inactive, HEK293 viab 10%[87.6 µM], IP6K1 inh -20 and SNCA expr inh -8%[87.6 µM].
Screening CN(CC(=O)Nc1ccccc1Cl)C(=O)CSc1ncnc2scc(-c3ccccc3)c12 returned KDM5B inh inactive.
`Cc1csc2nc(COc3ccc(-c4ccccc4)cc3Cl)cc(=O)n12` gave KDM5B inh inactive.
Screening COc1ccc(NC(=O)c2nc3sccn3c2-c2cccc(C(F)(F)F)c2)cc1 returned HEK293 viab 22µM*, IP6K1 inh 7 and SNCA expr inh -28%.
Cc1nc(NC(=O)C2CC(=O)N(Cc3ccccn3)C2)sc1C (stereo not drawn) was read as KDM5B inh inactive.
COc1cc(OC)cc(C(=O)N2CCC3(CC2)N=C(c2ccc(Cl)cc2)NO3)c1 was read as KDM5B inh inconclusive, HEK293 viab -1%, IP6K1 inh -12 and SNCA expr inh -14%.
For Cc1cccc(N(C)C(=O)Cn2nc(-c3ccc(Br)cc3)ccc2=O)c1 the results were KDM5B inh inactive.
O=C(Cn1ccn2nc(-c3ccccc3)c(CO)c2c1=O)Nc1ccccc1C(F)(F)F was read as KDM5B inh 20µM*, HEK293 viab 1%, IP6K1 inh 10 and SNCA expr inh -14%.
For COc1ccc(-c2cc(C(=O)NCc3cc(C)on3)c3c(c2)N(C)CCO3)cn1 the results were KDM5B inh 35µM*, HEK293 viab -20%[87.6 µM], IP6K1 inh -17 and SNCA expr inh 3%[87.6 µM].
Screening COc1cccc(-c2ccc3c(n2)CNC(=O)CO3)c1 returned KDM5B inh 32µM*, HEK293 viab 3%[87.6 µM], IP6K1 inh 11 and SNCA expr inh 132%[87.6 µM].
For CCOC(=O)c1[nH]c2ccc(F)cc2c1NC(=O)c1ccccc1F the results were KDM5B inh inactive.
For O=C(NOCC(O)CO)c1cc(Br)c(F)c(F)c1Nc1ccc(I)cc1F (stereo not drawn) the results were HEK293 viab -24% and SNCA expr inh 4%.
Screening CC(=O)N1CCN(C(=O)CCc2ccnc(N3CCOCC3)c2)CC1 returned KDM5B inh 28µM*, HEK293 viab -6%, IP6K1 inh -8 and SNCA expr inh 7%.
Screening O=C(Nc1ccc(F)cc1)c1cccn2nccc12 returned KDM5B inh inactive, HEK293 viab 10%[87.6 µM], IP6K1 inh -1 and SNCA expr inh 35%[87.6 µM].
Screening Cc1csc(NC(=O)CCc2ncc(-c3c(F)cccc3F)o2)n1 returned KDM5B inh inactive.
For Cc1nc(-c2ccc(F)cc2)n(Cc2nc(-c3ccc(OC(C)C)cc3)oc2C)c(=O)c1CCO the results were KDM5B inh 16µM*, HEK293 viab 5%, IP6K1 inh -2 and SNCA expr inh 19%.
Screening COc1nccnc1NC1CCN(S(=O)(=O)c2cnc[nH]2)CC1 returned KDM5B inh inconclusive, HEK293 viab -2%, IP6K1 inh 7 and SNCA expr inh 32%.
Screening COc1ccc(-n2cc(CN3CCCC(O)C3)c(-c3cccc(F)c3)n2)cc1 (stereo not drawn) returned KDM5B inh 22µM*, HEK293 viab inconclusive, IP6K1 inh -1 and SNCA expr inh 67%.
For COc1ccc(CC(=O)NC2CCN(c3ccc4nnc(-c5ccccc5)n4n3)C2)cc1 (stereo not drawn) the results were IP6K1 inh 0.
For C=CCNC(=O)[C@@H]1Cc2cn(Cc3c(C)noc3C)c3cccc(c23)[C@H](CC(C)C)N1 the results were KDM5B inh 28µM*, HEK293 viab -2%[87.6 µM], IP6K1 inh -3 and SNCA expr inh -6%[87.6 µM].
For COc1cc(-c2cn(C)c(=O)n3cc(COc4ccnn4C)nc23)ccn1 the results were KDM5B inh 35µM*, HEK293 viab -7%[87.6 µM], IP6K1 inh 0 and SNCA expr inh 17%[87.6 µM].
For CC(C)CNc1ccc2nncn2n1 the results were KDM5B inh inconclusive, HEK293 viab 1%, IP6K1 inh -3 and SNCA expr inh -2%.
`COc1cncc(Nc2ncc(-c3cccnc3)c3c2OCC3)c1` gave KDM5B inh inactive, HEK293 viab 5%[87.6 µM], IP6K1 inh -20 and SNCA expr inh 109%[87.6 µM].
COc1cccc(-c2nc(SCc3cc(=O)c4cc(C)cc(C)c4[nH]3)n[nH]2)c1 was read as KDM5B inh inactive.
For Cn1nc(C(=O)NCc2ccccc2)c2c1-c1ccccc1SC2 the results were KDM5B inh inconclusive, HEK293 viab -6%, IP6K1 inh -22 and SNCA expr inh 53%.
For Cc1c(-c2ccccc2)[nH]c2c(CNC(=O)Cn3ccc(=O)[nH]c3=O)cc(Cl)cc12 the results were KDM5B inh 28µM*, HEK293 viab 4%, IP6K1 inh -13 and SNCA expr inh -2%.
For CCCC(C)NC(=O)CSc1nc2cc(Cl)ccc2s1 (stereo not drawn) the results were KDM5B inh inactive.
